Measured values as given in PubChem BioAssay AID1159580 (chemical genetic matrix, 2015).
Values joined by “and” are separate entries in the source; they are usually repeats but may differ in a detail not shown here. Equal entries are not always repeated. Hit rate of the full screen: of about 5,500 compounds, about 2,000 (36%) were called active. About 18% were inconclusive and are not listed. Cut-off read from the data, not from the text of the source: active = normalized growth mostly below about 0.91 (no sharp cut-off); inconclusive = no clear call, values can overlap the other calls; inactive = mostly above about 0.92. The list shows a part of the results.

Test: chemical genetic growth profiling, strain panel (AID 1159580);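 note: tested at 20 µM; growth read once vehicle control cultures reached saturation at 30 °C; 1 = growth at the plate median or of vehicle wells; lower values mean less growth of the strain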
Settings: S. cerevisiae deletion strains, growth OD

Measured: normalized growth

CN/C(=C\[N+](=O)[O-])NCCSCc1ccc(CN(C)C)o1
inactive: locus YAL021C, strain ccr4, active compounds read low 0.979 | locus YAL026C, strain drs2, active compounds read low 0.99 | locus YAL030W, strain snc1, active compounds read low 1 | locus YAL040C, strain CLN3, active compounds read low 1 | locus YBL061C, strain skt5, active compounds read low 0.974 | locus YBR009C, strain hhf1, active compounds read low 0.998 | locus YBR021W, strain FUR4, active compounds read low 1.04 | locus YBR023C, strain chs3, active compounds read low 0.989 | locus YBR171W, strain sec66, active compounds read low 0.989 | locus YBR229C, strain ROT2, active compounds read low 1.02 | locus YBR231C, strain swc5, active compounds read low 0.977 | locus YBR279W, strain paf1, active compounds read low 0.991 | locus YCL011C, strain gbp2, active compounds read low 0.984 | locus YCL016C, strain dcc1, active compounds read low 0.986 | locus YCL029C, strain bik1, active compounds read low 1 | locus YCL061C, strain MRC1 (second series), active compounds read low 1.01 | locus YCL069W, strain vba3, active compounds read low 0.973 | locus YCR088W, strain abp1, active compounds read low 0.976 | locus YDL005C, strain med2, active compounds read low 0.977 | locus YDL035C, strain GPR1, active compounds read low 1.04 | locus YDL040C, strain nat1, active compounds read low 0.99 | locus YDL074C, strain BRE1, active compounds read low 1.07 | locus YDL101C, strain DUN1, active compounds read low 1.03 | locus YDL134C, strain PPH21, active compounds read low 1.03 | locus YDL185W, strain tfp1, active compounds read low 0.987 | locus YDL192W, strain arf1, active compounds read low 0.989 | locus YDR001C, strain nth1, active compounds read low 0.982 | locus YDR069C, strain doa4, active compounds read low 0.97 | locus YDR101C, strain arx1, active compounds read low 1.01 | locus YDR137W, strain rgp1, active compounds read low 0.975 | locus YDR150W, strain NUM1, active compounds read low 1.02 | locus YDR159W, strain sac3, active compounds read low 0.94 | locus YDR162C, strain NBP2, active compounds read low 1.02 | locus YDR195W, strain ref2 0.943 | locus YDR297W, strain sur2, active compounds read low 0.972 | locus YDR318W, strain mcm21, active compounds read low 0.991 | locus YDR334W, strain swr1, active compounds read low 0.977 | locus YDR335W, strain msn5, active compounds read low 0.998 | locus YDR363W, strain ESC2, active compounds read low 1 | locus YDR388W, active compounds read low 0.995 | locus YDR392W, strain spt3, active compounds read low 0.993 | locus YDR502C, strain sam2, active compounds read low 0.997 | locus YEL003W, strain gim4, active compounds read low 0.992 | locus YEL037C, strain rad23, active compounds read low 0.986 | locus YEL061C, strain CIN8 (second series), active compounds read low 0.977 | locus YEL061C, strain CIN8, active compounds read low 1.01 | locus YER002W, strain NOP16, active compounds read low 0.988 | locus YER015W, strain faa2, active compounds read low 0.995 | locus YER016W, strain bim1, active compounds read low 0.973 | locus YER110C, active compounds read low 1 | locus YER111C, strain swi4, active compounds read low 0.992 | locus YER155C, strain BEM2 (second series), active compounds read low 0.973 | locus YER155C, strain BEM2, active compounds read low 1.01 | locus YER167W, strain BCK2, active compounds read low 1.02 | locus YFR010W, strain ubp6, active compounds read low 0.99 | locus YGL078C, strain dbp3, active compounds read low 0.986 | locus YGL086W, strain mad1, active compounds read low 0.999 | locus YGL167C, strain pmr1, active compounds read low 0.987 | locus YGL173C, strain kem1, active compounds read low 0.989 | locus YGL227W, strain vid30, active compounds read low 0.978 | locus YGL240W, strain doc1, active compounds read low 0.996 | locus YGL248W, strain PDE1, active compounds read low 1.04 | locus YGL253W, strain hxk2, active compounds read low 0.993 | locus YGR078C, strain PAC10, active compounds read low 0.997 | locus YGR135W, strain pre9, active compounds read low 0.98 | locus YGR252W, strain gcn5, active compounds read low 0.984 | locus YHR013C, strain ard1, active compounds read low 0.952 | locus YHR027C, strain rpn1, active compounds read low 1.01 | locus YHR030C, strain SLT2, active compounds read low 1.02 and 0.986 | locus YHR079C, strain IRE1 (second series), active compounds read low 0.982 | locus YHR079C, strain IRE1, active compounds read low 0.999 | locus YHR094C, strain hxt1, active compounds read low 0.983 | locus YHR129C, strain ARP1, active compounds read low 1.02 | locus YHR142W, strain chs7, active compounds read low 0.99 | locus YHR200W, strain rpn10, active compounds read low 0.984 | locus YIL066C, strain RNR3, active compounds read low 1.04 | locus YIL073C, strain SPO22, active compounds read low 0.98 | locus YIL125W, strain kgd1, active compounds read low 0.984 | locus YIR030C, strain dcg1, active compounds read low 0.988 | locus YJL092W, strain hpr5, active compounds read low 0.979 | locus YJL095W, strain BCK1 (second series), active compounds read low 0.995 | locus YJL095W, strain BCK1, active compounds read low 1.05 and 0.995 | locus YJL115W, strain asf1, active compounds read low 0.986 | locus YJL129C, strain trk1, active compounds read low 0.957 | locus YJL134W, strain LCB3, active compounds read low 1.01 | locus YJL154C, strain vps35, active compounds read low 0.973 | locus YJL164C, strain tpk1, active compounds read low 0.996 | locus YJL166W, strain qcr8, active compounds read low 0.985 | locus YJL168C, strain set2, active compounds read low 0.988 | locus YJL187C, strain SWE1 (second series), active compounds read low 1.04 | locus YJL187C, strain SWE1, active compounds read low 0.977 | locus YJR043C, strain POL32, active compounds read low 1.05 | locus YJR066W, strain TOR1, active compounds read low 0.944 | locus YJR075W, strain HOC1, active compounds read low 0.996
